# Measurements from PubChem BioAssay (NCI).
# This is part of a sample that, as a whole, favours compounds with a hit. Of some 83,000 tested, about 20% had one in any assay.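 Interpretation: 100, growth as untreated; towards 0, rising growth inhibition; 0, no net growth; 0 to -100, cell death. Compounds scoring below 10 were considered active.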 Unmarked numbers belong to inactive results. Activity calls are given as the source filed them.
# How the values were obtained:
# Experiment in all cases: NCI-60 one-dose screen, 48 h (100 = growth as untreated, 0 = no growth, -100 = all killed)
# Settings in all cases: 10 µM unless noted
# NCI-H322M lung = tested on: NCI-H322M lung
# HOP-62 NSCLC = tested on: HOP-62 NSCLC
# NCI-H460 lung = tested on: NCI-H460 lung
# HOP-92 NSCLC = tested on: HOP-92 NSCLC
# NCI-H522 lung = tested on: NCI-H522 lung
# A549/ATCC NSCLC = tested on: A549/ATCC NSCLC
# 786-0 renal = tested on: 786-0 renal
# COLO 205 colon = tested on: COLO 205 colon
# DU-145 prostate = tested on: DU-145 prostate
# K-562 leukemia = tested on: K-562 leukemia
# MALME-3M melanoma = tested on: MALME-3M melanoma
# MDA-MB-231 breast = tested on: MDA-MB-231 breast
# RXF 393 renal = tested on: RXF 393 renal
# SF-268 CNS = tested on: SF-268 CNS
# SF-295 CNS = tested on: SF-295 CNS
# SF-539 CNS = tested on: SF-539 CNS
# UACC-257 melanoma = tested on: UACC-257 melanoma
# M14 melanoma = tested on: M14 melanoma
# HCT-15 colon = tested on: HCT-15 colon
SMILES,growth (NCI-H322M lung),growth (HOP-62 NSCLC),growth (NCI-H460 lung),growth (HOP-92 NSCLC),growth (NCI-H522 lung),growth (A549/ATCC NSCLC),growth (786-0 renal),growth (COLO 205 colon),growth (DU-145 prostate),growth (K-562 leukemia),growth (MALME-3M melanoma),growth (MDA-MB-231 breast),growth (RXF 393 renal),growth (SF-268 CNS),growth (SF-295 CNS),growth (SF-539 CNS),growth (UACC-257 melanoma),growth (M14 melanoma),growth (HCT-15 colon)
COc1cc(OC)c(S(=O)(=O)NNC(=O)c2ccncc2)cc1C(=O)/C=C/c1ccc(C)cc1,62.3%,103%,63.4%,42.1%,84.9%,93.4%,57.1%,99%,83.1%,27.3%,95.5%,67.4%,82.9%,60.9%,107%,65.3%,99.6%,56.4%,85.3%
CC(O)C(NC(=O)C1CCCN1C(=O)CNC(=O)C1CC(=O)NCC(=O)NC(Cc2c[nH]c3ccccc23)C(=O)NC(Cc2ccc(O)cc2)C(=O)NCC(=O)NC(CO)C(=O)NC(CCC(N)=O)C(=O)NC(Cc2c[nH]c3ccccc23)C(=O)N1)C(=O)NCC(=O)NC(CCC(N)=O)C(=O)NC(CCCNC(=N)N)C(=O)NC(CC(=O)O)C(=O)O (stereo unspecified),95.2%,105%,105%,94%,94.9%,105%,108%,–,104%,94.9%,95.5%,98.6%,116%,103%,102%,96%,102%,91.1%,99.5%
COC(=O)C1CCCN(S(=O)(=O)/N=C2\NC(=O)NC2=C(Cl)Cl)C1 (stereo unspecified),103%,118%,108%,110%,87.7%,106%,102%,112%,112%,10.9%,104%,102%,121%,106%,104%,105%,106%,99.3%,80.7%
COc1ccc(-c2nn3c(-c4ccccc4F)nnc3s2)cc1,75%,67.5%,30%,76.9%,20.2%,56.6%,72.5%,41.6%,72.2%,18.7%,66.1%,41.1%,68.4%,74.2%,58.5%,59.3%,86.4%,34.8%,31.5%
OC1CCN(CCCOc2c3ccccc3nc3c2oc2ccc(Cl)cc23)CC1,-1.27% (active),27%,4.79% (active),14%,-51.4% (active),1.98% (active),11.7%,–,5.05% (active),3.22% (active),1.25% (active),17%,-10.8% (active),22.8%,8.74% (active),14.6%,23.6%,-4.12% (active),10.1%
Cc1ccc(-c2nc(C(Cl)Cl)nc3cc(-c4ccccc4)nn23)cc1,-36.8% (active),-16.7% (active),-73.5% (active),-3.62% (active),1.72% (active),-56.3% (active),62.4%,-69.4% (active),-26.3% (active),14.3%,3.13% (active),12.9%,-63.8% (active),23.9%,10.3%,34.4%,28.9%,-11.1% (active),5.49% (active)
Cc1ccc(CNS(=O)(=O)/N=C2\NC(=O)NC2=C(Cl)Cl)cc1,99.9%,46.2%,75.3%,-1.1% (active),36.8%,99.2%,36.6%,113%,32.6%,27.7%,94.7%,40.3%,96.9%,61.8%,4.1% (active),1.74% (active),60.2%,87.2%,95.3%
COc1ccc(C(=O)/C=C/c2ccc(OCc3ccc(C)cc3)c(OC)c2)cc1OC,70.4%,101%,60.1%,60.6%,72.3%,63.3%,83.7%,95.3%,70.3%,25.4%,87.8%,59%,103%,72.4%,75.2%,72.1%,80.3%,86.8%,34.4%
OC1CCc2c(-c3ccc4ncnc(N5CCc6cc(F)c(Cl)cc65)c4c3)cncc21 (stereo unspecified),15%,63.7%,50.7%,23.1%,40.1%,50.3%,43.7%,–,35.8%,60.9%,64.5%,40.2%,8.06% (active),43.3%,54%,53.7%,89.4%,74.4%,41.1%
O=C(N/N=C/c1cccs1)c1[nH]c2ccc(Br)cc2c1-c1ccccc1,44.7%,44.2%,6.54% (active),39.9%,-43.9% (active),23.1%,12%,-67.6% (active),20.7%,4.72% (active),58.2%,5.46% (active),62.8%,35.3%,15.9%,2.22% (active),61.2%,1.81% (active),9.74% (active)
COc1cc(OC)c(C2C(Cl)C(=O)N2Nc2ncnc3ccccc23)cc1OC (stereo unspecified),92.3%,100%,107%,102%,94.2%,105%,98.6%,125%,109%,100%,93.2%,87.3%,112%,99.2%,102%,104%,111%,88.6%,101%
COc1ccc(-c2nc3ccc(-c4nnc(SCC(=O)Nc5ccc(C(=O)/C=C/c6ccccc6)cc5)o4)cc3[nH]2)cc1OC,102%,101%,106%,98.4%,98.4%,102%,99.3%,115%,107%,91.6%,97.1%,91.2%,110%,106%,94.9%,83.7%,110%,108%,91.8%
COc1cccc(OC)c1-c1nnn(C)c1C(=S)N1CCN(c2ccc([N+](=O)[O-])cc2Cl)CC1,82.6%,106%,101%,80.3%,93.6%,92.9%,92.1%,107%,100%,91.5%,89.2%,90.5%,82.4%,98.9%,89.9%,95.8%,108%,97%,89.6%
Nc1ncc(-c2ccc3ncnc(N4CCc5cc(F)c(Cl)cc54)c3c2)cc1CO,-2.33% (active),9.91% (active),6.98% (active),-13.2% (active),-18% (active),3.94% (active),4.92% (active),–,11.3%,7.76% (active),-25.8% (active),17%,-26.6% (active),8.31% (active),-11.5% (active),-17.8% (active),9.34% (active),-3.69% (active),5.51% (active)
C=CCn1c(SCC(=O)c2ccccc2)nnc1-c1c[nH]c2ccccc12,102%,92.5%,107%,81.3%,97.8%,100%,101%,122%,109%,92.6%,86.6%,88.8%,102%,102%,96.2%,97.3%,97.9%,97.7%,96%
